Measured values from PubChem BioAssay (NCI).
Where “and” joins values, the source holds several entries; their conditions need not be identical. Equal values may be shown once. Compounds without any hit were thinned out: in the full panel of roughly 83,000, 20% have a hit.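 Note: values are percent growth. 100 is the growth of untreated cells, values between 100 and 0 indicate rising inhibition; between -100 and 0 indicates cell death.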 Calls of active or inactive are those of the source. Where a SMILES comes first, the peptide text is derived from it. [ ]: non-standard residue; d: D form. ξ: configuration not given here. ξV = CC(C)C(N)C(=O)O

These compounds were tested on COLO 205 colon (assay: NCI-60 one-dose screen, 48 h (100 = growth as untreated, 0 = no growth, -100 = all killed)). Settings: 0.0025 µM.
Experimental: Cells are grown in 96 well plates and exposed to the test compound for 48 hours. Compounds are tested at a single concentration, which is 10^-5 M for most compounds. The reported endpoint is percent growth (GI% or GIPRCNT), where numbers from 0 - 100% represent growth inhibition, and numbers from -100% - 0 represent cell death. For example, a value of 40 represents 60% growth inhibition. A value of 0 means no net growth occurred over the course of the experiment. A value of -40 indicates 40% of cells at the beginning of the experiment died by the end of the experiment. A value of -100 means all cells are dead at the end of the experiment.
NCI-60 Human Tumor Cell Lines Screen was performed using the standard one-dose NCI protocol, which is described in more detail at https://dtp.cancer.gov/discovery_development/nci-60/default.htm.
Compounds with GIPRCNT values below 10 were considered active. Activity score was based on GIPRCNT using the following formula: […]
Score is 0 for GIPRCNT values of 100 or above, 50 for GIPRCNT values of 0, and 100 for GIPRCNT values of -100.

| Structure (SMILES) | growth |
| --- | --- |
| COc1cccc2c1C(=O)c1c(O)c3c(c(O)c1C2=O)C[C@@](O)(C(=O)CO)C[C@@H]3OC1CC(N)C(O)C(C)O1 (stereo not given in full) | 85.8% (inactive) |

Same assay, conditions: 1 µM

| Structure (SMILES) | growth |
| --- | --- |
| COc1cccc2c1C(=O)c1c(O)c3c(c(O)c1C2=O)C[C@@](O)(C(=O)CO)C[C@@H]3OC1CC(N)C(O)C(C)O1 (stereo not given in full) | 53.8% (inactive) |

Same assay, conditions: 2.5 µM

| Structure (SMILES) | growth |
| --- | --- |
| COc1cccc2c1C(=O)c1c(O)c3c(c(O)c1C2=O)C[C@@](O)(C(=O)CO)C[C@@H]3OC1CC(N)C(O)C(C)O1 (stereo not given in full) | 56.7% (inactive) |

Same assay, conditions: 10 µM

| Structure (SMILES) | growth |
| --- | --- |
| NC(=O)SCC(=O)NNc1ccccc1 | 100% (inactive) |
| N=S(c1ccccc1[N+](=O)[O-])c1ccccc1[N+](=O)[O-] | 2.39% (active) |
| COc1cccc2c1C(=O)c1c(O)c3c(c(O)c1C2=O)C[C@@](O)(C(C)=O)C[C@@H]3OC1CC(N)C(O)C(C)O1 (stereo not given in full) | -54.3% (active) |
| Nc1nc(=S)c2ncn(C3OC(CO)C(O)C3O)c2[nH]1 (stereo not given) | 155% (inactive) and 12.4% (inactive) |
| Cc1cc(O)c(C(C)C)cc1Cl | 107% (inactive) |
| CCO/C=C1\SC(=S)N(c2cccc(O)c2)C1=O | 109% (inactive) |
| CSC1SCC2C(=O)N(C)C(C(C)C)C(=O)OCC(NC(=O)c3cnc4ccccc4n3)C(=O)NC(C)C(=O)N(C)C1C(=O)N(C)C(C(C)C)C(=O)OCC(NC(=O)c1cnc3ccccc3n1)C(=O)NC(C)C(=O)N2C (stereo not given) | -45.3% (active) |
| CCCC1CCC(=C2C(=O)CCC2=O)O1 (stereo not given) | 100% (inactive) and 99.2% (inactive) |
| O=C(C(=Cc1ccccc1)C(=O)c1ccccc1)c1ccccc1 | 124% (inactive) |
| CC(C)(C)CC(C)(C)c1ccc(OCCO)cc1 | 110% (inactive) |
| O=c1ccn(C2CC(O)C(COC(c3ccccc3)(c3ccccc3)c3ccccc3)O2)c(=O)[nH]1 (stereo not given) | 114% (inactive) |
| Nc1ccc2cc3ccc(N)cc3nc2c1 | 109% (inactive) and -39.2% (active) |
| OCC1OC(n2cnc3c(=S)nc[nH]c32)C(O)C1O (stereo not given) | 116% (inactive) and 47.5% (inactive) |
| CCCCCCCCCCCC[N+](C)(C)Cc1ccccc1 | 15.7% (inactive) |
| COC(=O)C1C(O)C(C)C(O)C(C)C=C(C)C2=C3C(=C(C)C(=O)c4c(O)c(c(C)c(OC(C)=O)c43)NC(=O)C(C)=C/C=C\C(C)C(O)C(C)C1O)OCO2 (stereo not given) | 125% (inactive) |
| CC(C)C(NC(=O)CN)C(=O)O (stereo not given) (H-Gly-[ξV]-OH) | 117% (inactive) and 113% (inactive) |
| CN1CCN(CCCN2c3ccccc3Sc3ccc(C(F)(F)F)cc32)CC1 | -79% (active) |
| COc1c(O)cc2oc3cc(O)c(CC=C(C)C)c(O)c3c(=O)c2c1CC=C(C)C | 95.2% (inactive) |

| Structure (SMILES) | growth |
| --- | --- |
| OCC(O)C(O)C(O)C(/C=N/Nc1ccccc1)=N/Nc1ccccc1 (stereo not given) | 96.5% (inactive) |
| Clc1cc(Cl)c(Cl)nn1 | 120% (inactive) |
| Cc1nc(N=C(N)N)nc2ccc3ccccc3c12 | -16.4% (active) |
| CO[C@H](C(=O)[C@@H](O)[C@@H](C)O)[C@@H]1Cc2cc3cc(OC4CC(OC5CC(O)C(O)C(C)O5)C(O)C(C)O4)c(C)c(O)c3c(O)c2C(=O)[C@H]1OC1CC(OC2CC(OC3CC(C)(O)C(O)C(C)O3)C(O)C(C)O2)C(O)C(C)O1 (stereo not given in full) | -67.5% (active) |
| COC(=O)C1=COC(C)C2C[n+]3ccc4c([nH]c5ccccc54)c3CC12 (stereo not given) | 106% (inactive) and 99.7% (inactive) |
| CCCCCC(C)c1ccc(O)c(C)c1 (stereo not given) | 111% (inactive) |
| NNc1ccc2ccccc2c1 | 94% (inactive) and 109% (inactive) |
| NC1=C(Cl)C(=O)c2ccccc2C1=O | 95.2% (inactive) |
| O=C1NC(=O)c2cc([N+](=O)[O-])ccc21 | 111% (inactive) |
| CCCCCCCCCCSC(=N)N | -84% (active) |
| CC1=CC(C)=Nc2ccc(Cl)cc2N1 | 106% (inactive) |
| O=[N+]([O-])C1=C(c2ccccc2)SC=C(c2ccccc2)S1 | 86.9% (inactive) |
| CN(C)C(=S)SC(=S)N(C)C | 81.5% (inactive) and 49.1% (inactive) |
| COc1cccc2c1C(=O)c1c(O)c3c(c(O)c1C2=O)C[C@@](O)(C(=O)CO)C[C@@H]3OC1CC(N)C(O)C(C)O1 (stereo not given in full) | -47.4% (active) |
| CC[N+](CC)=c1ccc2nc3c(cc(N)c4ccccc43)oc-2c1 | -44.4% (active) |
| CCCCCCCCCCCCSC(=NC)NC | -85.4% (active) and -86.3% (active) |
| Cc1cc(NS(=O)(=O)c2ccc(N=Nc3cc(N=Nc4ccc(S(=O)(=O)Nc5cc(C)nc(C)n5)cc4)c4c(NC(=O)C(Cl)Cl)cccc4c3OC(=O)C(Cl)Cl)cc2)nc(C)n1 (tested in a mixture with another compound) | 109% (inactive) and 113% (inactive) |
| O=C(Nc1ccc(C(=O)O)c(O)c1)c1ccccc1 | 102% (inactive) and 130% (inactive) |

Same assay, conditions: 100 µM

| Structure (SMILES) | growth |
| --- | --- |
| O=c1ccn(C2CC(O)C(COC(c3ccccc3)(c3ccccc3)c3ccccc3)O2)c(=O)[nH]1 (stereo not given) | 59.4% (inactive) |
